PubChem BioAssay (NCI)
“And” between values parts separate entries of the source, which are not always exact repeats. Equal values may be shown once. Compounds without any hit were thinned out: in the full panel of roughly 83,000, 20% have a hit.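 The test compound was applied at a single concentration to cells in 96-well plates for 48 hours, and percent growth was recorded.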 A number with no mark means an inactive call. The source made the active and inactive calls. How the source made its calls: active means growth percent below 10; inactive means the rest.

Assays:
Assay in all cases: NCI-60 one-dose screen, 48 h (100 = growth as untreated, 0 = no growth, -100 = all killed)
HCT-15 colon = settings: 10 µM
HT29 colon = settings: 10 µM
SNB-75 CNS = settings: 10 µM
SNB-19 CNS = settings: 10 µM
U251 CNS = settings: 10 µM
PC-3 prostate = settings: 10 µM
SK-MEL-5 melanoma = settings: 10 µM
UACC-62 melanoma = settings: 10 µM unless noted
LOX IMVI melanoma = settings: 10 µM
SK-MEL-28 melanoma = settings: 10 µM
SK-MEL-2 melanoma = settings: 10 µM
SN12C renal = settings: 10 µM
UO-31 renal = settings: 10 µM
CAKI-1 renal = settings: 10 µM
A498 renal = settings: 10 µM
HL-60(TB) leukemia = settings: 10 µM
CCRF-CEM leukemia = settings: 10 µM
TK-10 renal = settings: 10 µM unless noted
ACHN renal = settings: 10 µM
EKVX NSCLC = settings: 10 µM

CCOP(=O)(OCC)/C(C#N)=C/c1ccc(Br)cc1
growth (HCT-15 colon): 96.3%
growth (HT29 colon): 98.2%
growth (SNB-75 CNS): 86.6%
growth (SNB-19 CNS): 96.8%
growth (U251 CNS): 99.3%
growth (PC-3 prostate): 95.9%
growth (SK-MEL-5 melanoma): 108%
growth (UACC-62 melanoma): 88.6%
growth (LOX IMVI melanoma): 95.5%
growth (SK-MEL-28 melanoma): 115%
growth (SK-MEL-2 melanoma): 103%
growth (SN12C renal): 98.5%
growth (UO-31 renal): 81.3%
growth (CAKI-1 renal): 76.2%
growth (A498 renal): 121%
growth (HL-60(TB) leukemia): 92.1%
growth (CCRF-CEM leukemia): 100%

O=C(O)c1cc(Cc2ccc(O)c(C(=O)O)c2)ccc1O (tested in a mixture with another compound)
growth (HCT-15 colon): 49.4%
growth (HT29 colon): 25%
growth (SNB-75 CNS): 51.2%
growth (SNB-19 CNS): 85.6%
growth (U251 CNS): 70.4%
growth (PC-3 prostate): -31.5% (active)
growth (SK-MEL-5 melanoma): 71.3%
growth (UACC-62 melanoma): 69.5%
growth (LOX IMVI melanoma): -47.3% (active)
growth (SK-MEL-28 melanoma): 84.6%
growth (SK-MEL-2 melanoma): -53.3% (active)
growth (SN12C renal): 87.1%
growth (UO-31 renal): 42.6%
growth (TK-10 renal): 93%
growth (ACHN renal): 77%
growth (CAKI-1 renal): 58.4%
growth (A498 renal): 84.7%
growth (HL-60(TB) leukemia): 21.3%
growth (CCRF-CEM leukemia): 0.136% (active)

Cc1ccc(C(=O)C2C(c3ccccc3)N2C2CCCCC2)cc1 (stereo unspecified)
growth (HCT-15 colon): 99.3% and 89.8%
growth (HT29 colon): 111% and 84.9%
growth (SNB-75 CNS): 97.5% and 88.8%
growth (SNB-19 CNS): 105% and 94%
growth (U251 CNS): 106% and 93.1%
growth (PC-3 prostate): 98% and 83%
growth (SK-MEL-5 melanoma): 88.1% and 99%
growth (UACC-62 melanoma): 102% and 91.2%
growth (LOX IMVI melanoma): 99.9% and 98.1%
growth (SK-MEL-28 melanoma): 105% and 102%
growth (SK-MEL-2 melanoma): 101% and 98.3%
growth (SN12C renal): 107% and 100%
growth (UO-31 renal): 92.8% and 73.4%
growth (CAKI-1 renal): 107% and 94.3%
growth (A498 renal): 105% and 89%
growth (HL-60(TB) leukemia): 98.3% and 94.8%
growth (CCRF-CEM leukemia): 94.2% and 96%

COc1ccccc1/C=C/[N+](=O)[O-]
growth (HCT-15 colon): 42.3%
growth (HT29 colon): 39.5%
growth (SNB-75 CNS): 69.4%
growth (SNB-19 CNS): 86.9%
growth (U251 CNS): 50.3%
growth (PC-3 prostate): 64.1%
growth (SK-MEL-5 melanoma): 83.4%
growth (UACC-62 melanoma): 73%
growth (LOX IMVI melanoma): 37.4%
growth (SK-MEL-28 melanoma): 79.4%
growth (SK-MEL-2 melanoma): 104%
growth (EKVX NSCLC): 72.6%
growth (SN12C renal): 83.2%
growth (UO-31 renal): 62%
growth (TK-10 renal): 72.9%
growth (CAKI-1 renal): 70.9%
growth (A498 renal): 109%
growth (HL-60(TB) leukemia): 6.74% (active)

ClCc1ccc2ccccc2n1
growth (HCT-15 colon): 103%
growth (HT29 colon): 94.1%
growth (SNB-75 CNS): 81.8%
growth (SNB-19 CNS): 103%
growth (U251 CNS): 103%
growth (PC-3 prostate): 92.1%
growth (SK-MEL-5 melanoma): 91%
growth (UACC-62 melanoma): 74.9%
growth (LOX IMVI melanoma): 80.5%
growth (SK-MEL-28 melanoma): 110%
growth (SK-MEL-2 melanoma): 99.4%
growth (EKVX NSCLC): 93.2%
growth (SN12C renal): 86%
growth (UO-31 renal): 89.8%
growth (CAKI-1 renal): 58.5%
growth (A498 renal): 98.1%
growth (HL-60(TB) leukemia): 66.3%
growth (CCRF-CEM leukemia): 103%

COc1cc([C@@H]2c3cc4c(c(O)c3C[C@H]3COC(=O)[C@@H]32)OCO4)cc(OC)c1OC
growth (HCT-15 colon): 10.2%
growth (HT29 colon): 12.9%
growth (SNB-75 CNS): 24%
growth (SNB-19 CNS): 7.28% (active)
growth (U251 CNS): 23.8%
growth (PC-3 prostate): -0.628% (active)
growth (SK-MEL-5 melanoma): -42.8% (active)
growth (UACC-62 melanoma): 64.3%
growth (LOX IMVI melanoma): 19.9%
growth (SK-MEL-28 melanoma): 54.3%
growth (SK-MEL-2 melanoma): -25.1% (active)
growth (EKVX NSCLC): 44.2%
growth (SN12C renal): 31.8%
growth (UO-31 renal): 32.7%
growth (TK-10 renal): 38.8%
growth (ACHN renal): 33.8%
growth (CAKI-1 renal): 20.3%
growth (A498 renal): -29.1% (active)
growth (HL-60(TB) leukemia): -33.5% (active)
growth (CCRF-CEM leukemia): -5.4% (active)

O=[N+]([O-])c1ccc(N2CCOCC2)c2c1no[n+]2[O-]
growth (HCT-15 colon): -19.3% (active)
growth (HT29 colon): -29.3% (active)
growth (SNB-75 CNS): -15.5% (active)
growth (SNB-19 CNS): 28.8%
growth (U251 CNS): 2.99% (active)
growth (PC-3 prostate): 10.9%
growth (SK-MEL-5 melanoma): 25.4%
growth (UACC-62 melanoma): -24.9% (active)
growth (LOX IMVI melanoma): -14.3% (active)
growth (SK-MEL-28 melanoma): 49.3%
growth (SK-MEL-2 melanoma): -4.77% (active)
growth (SN12C renal): 16.8%
growth (UO-31 renal): 8.16% (active)
growth (TK-10 renal): -0.265% (active)
growth (CAKI-1 renal): 26.1%
growth (A498 renal): -14.1% (active)
growth (HL-60(TB) leukemia): -16.7% (active)
